The source of these data is the supplement of paper PMC6555819.

The subject of one experiment is PPARg:RXRa 270nM:90nM, anti-RXR (NR concentration 270 nM, RXRa partner concentration 90 nM). Nature of the experiment: PBM binding z-score (relative to random genomic background probes); higher = stronger binding; sequences stand for … in GC…GCGATTGACAGCGTAGAATGAAGG
The gist of the method: (§1)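 Random background probes are the reference for binding z-scores. These scores derive from regression-normalized fluorescence on custom Agilent 4×180K protein-binding microarrays incubated 1 h with ligand-free nuclear receptor dimers. Binding was detected with antibodies against each partner (one per run).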
On to CTACCAAAGTGAACAAGGTCGTTGATTACTATTC, for which the PBM binding z-score was 0.215.
As for GCTAGTTGCTCAGTAAAAGGTCACACACCGGTCG, the PBM binding z-score is 3.52.
The same measure, in the same setting: to TCTCGGGGGACACGAAAGGTCAGAGCTCGACATC belongs 4.96; to AGTCAAAGTTCATCTAGGTAACGTAAGATATGCT, 6.14.
The same measure, in the same setting: to ATATGTAGGTCACATCCGGGTCATTCAGGCTATG belongs 7.48; to AGAATGAGGTTAAGAGCAGGGAAACAGAATACAT, 2.15.
Still for that read-out and setting: to GCTTACGGGTCAAAGGTTATAGCCTGAATAGAAT belongs 9.6; to CAAGCTAGGTCACGAAAGGTCAAAGTCGAATGAC, 7.14.
TAGCCTATGTCATGGGCCAGTATACCACGCGAAC came in with a PBM binding z-score of -0.0658.
Still for that read-out and setting: with CGTCCAAGGTCAGCAGGTCAGTGACAGCGACGTG the figure was 4.53; with TCATATAGGTAAAGGTGAAAGTGGAACGATATGA, 4.97; with ATCTCAAGGTAACCAAGTTCAGTGAATGCCGAAC, 0.412.
Same read-out and setting: to CCTTACGGGTCAAGGTGATAGCACGGGTGGTACG belongs 4.52.
Still for that read-out and setting: to ACAGACAGGTGAGTGAAGGTATCTCAGCTGGACG belongs -0.119; to CAAACTAGGTCAAAGGTCCAAGTCGAGCCAACCA, 10.1.
The sequence ATATGTAGGTTAAGGGTCAGTCAGGTTGGTTCGC registered a PBM binding z-score of 9.37.
On the same count and under the same terms, with TCTGCTAGGTCAGTTGTTCAGCTAACGAGCTGCC the figure was 1.24; with AGTCAAAGTTCAGGAGGAGGTAACGTAAAGCACG, 5.22; with CCTTGCAGGCCAATCTGGGTCACTCAAGGCTTGA, 2.35.
The same measure, in the same setting: to AGAACGAAGGCAATGAGTTGATAGCACGGGTGGC belongs -0.61.
In turn, AGTCAAAGTTCACTAGGTAACGTGAGATTCAGCT registered a PBM binding z-score of 6.33.
GTACCAAGGTGAATTGGTCGTTGATGAGTAGGCG returned a PBM binding z-score of 0.173.
The sequence TCTGCTAGGTCAGTTCGTCAGCTAACGAGCTGCC yielded a PBM binding z-score of 1.38.
The sequence CCTACTGGGGCAAAAAGGTCATTGATGCCGATAA yielded a PBM binding z-score of 5.28.
The same measure, in the same setting: with TTACCAAGGTGAAAGGTAGTTGATGCACGCCTTG the figure was 4.56; with TCAGACAGGTGAAGGTAACTTAGGTACGCAGTCG, 2.45.
On the same count and under the same terms, to GCTGCTAGGTCAGGTGGGTCAGCTAACGGGTACG belongs 1.61; to TAGCCTAGCTCATTGGGCCAGTATAGTACGCATC, -0.576; to AACACAGGGTCATCGTAGGCCAGAGTACGCACAG, 5.7.
With GTACCAAGGTGGATAGGTCGTTGATGAGTAGGCG, the PBM binding z-score is 0.293.
The sequence ACTATTAGTTGAGACGAGGGTAACCGATAGGTTG had a PBM binding z-score of 0.0504.
Same read-out and setting: with CGTCAAAGTTCTACTAAGGTAACGTAAAGCACGC the figure was 0.289.
The same measure, in the same setting: with CGTCCAAGGTCAGAGGTCAGTGAAGAGATGACGG the figure was 6.86; with GCTATTAATTGAAAGGGCAACCGAATGATTCTCG, 0.921.
Still for that read-out and setting: with GCATATAGGTAATACAAGGTGAACGTCCGATTGT the figure was 1.12.
In the case of CGTGCAAGGTCATAGGAGGTCAGTGAAGACAGAT, the PBM binding z-score came to 6.37.
The same measure, in the same setting: to CAAACTAGGTCACCGGAAGGTCAAAGTCCGCATG belongs 7.87; to TAGGCTAGGTCATGGGCCAGTATACCACGCGAAC, 4.24; to CGTCCAAGGTCAGAGAGGTCAGGGAATGCCGAGT, 4.53.
Consider AGAATGACGTTATTAAGATCAGGGAATTGCGGTC, for which the PBM binding z-score was 0.0531.

For the next experiment, the system named is PPARg:RXRa 30nM:10nM, anti-RXR (NR concentration 30 nM, RXRa partner concentration 10 nM). The experiment is described as above. The gist of the method:
as §1
Consider CTACCAAAGTGAACAAGGTCGTTGATTACTATTC, for which the PBM binding z-score is 0.23.
GCTAGTTGCTCAGTAAAAGGTCACACACCGGTCG returned a PBM binding z-score of 1.06.
On the same count and under the same terms, to TCTCGGGGGACACGAAAGGTCAGAGCTCGACATC belongs 3.73; to AGTCAAAGTTCATCTAGGTAACGTAAGATATGCT, 3.3; to ATATGTAGGTCACATCCGGGTCATTCAGGCTATG, 5.41.
On the same count and under the same terms, to AGAATGAGGTTAAGAGCAGGGAAACAGAATACAT belongs 0.589; to GCTTACGGGTCAAAGGTTATAGCCTGAATAGAAT, 10.2.
The same measure, in the same setting: to CAAGCTAGGTCACGAAAGGTCAAAGTCGAATGAC belongs 4.23; to TAGCCTATGTCATGGGCCAGTATACCACGCGAAC, -0.369.
With CGTCCAAGGTCAGCAGGTCAGTGACAGCGACGTG, the PBM binding z-score came out at 1.26.
Still for that read-out and setting: to TCATATAGGTAAAGGTGAAAGTGGAACGATATGA belongs 4.56; to ATCTCAAGGTAACCAAGTTCAGTGAATGCCGAAC, 0.204; to CCTTACGGGTCAAGGTGATAGCACGGGTGGTACG, 1.62.
In the case of ACAGACAGGTGAGTGAAGGTATCTCAGCTGGACG, the PBM binding z-score is 0.319.
The same measure, in the same setting: to CAAACTAGGTCAAAGGTCCAAGTCGAGCCAACCA belongs 12.4.
Same read-out and setting: with ATATGTAGGTTAAGGGTCAGTCAGGTTGGTTCGC the figure was 9.35.
Still for that read-out and setting: to TCTGCTAGGTCAGTTGTTCAGCTAACGAGCTGCC belongs 1.28; to AGTCAAAGTTCAGGAGGAGGTAACGTAAAGCACG, 2.38; to CCTTGCAGGCCAATCTGGGTCACTCAAGGCTTGA, -0.0639.
As for AGAACGAAGGCAATGAGTTGATAGCACGGGTGGC, the PBM binding z-score is -0.619.
In turn, AGTCAAAGTTCACTAGGTAACGTGAGATTCAGCT showed a PBM binding z-score of 3.41.
On the same count and under the same terms, to GTACCAAGGTGAATTGGTCGTTGATGAGTAGGCG belongs -0.286.
In turn, TCTGCTAGGTCAGTTCGTCAGCTAACGAGCTGCC had a PBM binding z-score of 1.37.
Still for that read-out and setting: with CCTACTGGGGCAAAAAGGTCATTGATGCCGATAA the figure was 2.57.
On the same count and under the same terms, to TTACCAAGGTGAAAGGTAGTTGATGCACGCCTTG belongs 2.81; to TCAGACAGGTGAAGGTAACTTAGGTACGCAGTCG, 4.08; to GCTGCTAGGTCAGGTGGGTCAGCTAACGGGTACG, -0.279.
Same read-out and setting: to TAGCCTAGCTCATTGGGCCAGTATAGTACGCATC belongs -0.321; to AACACAGGGTCATCGTAGGCCAGAGTACGCACAG, 1.96.
Turning to GTACCAAGGTGGATAGGTCGTTGATGAGTAGGCG, the PBM binding z-score was -0.451.
The same measure, in the same setting: with ACTATTAGTTGAGACGAGGGTAACCGATAGGTTG the figure was 0.213; with CGTCAAAGTTCTACTAAGGTAACGTAAAGCACGC, 0.196; with CGTCCAAGGTCAGAGGTCAGTGAAGAGATGACGG, 5.6.
The same measure, in the same setting: to GCTATTAATTGAAAGGGCAACCGAATGATTCTCG belongs -0.0129.
The same measure, in the same setting: with GCATATAGGTAATACAAGGTGAACGTCCGATTGT the figure was 0.658.
Take CGTGCAAGGTCATAGGAGGTCAGTGAAGACAGAT: the PBM binding z-score came out at 2.92.
On the same count and under the same terms, with CAAACTAGGTCACCGGAAGGTCAAAGTCCGCATG the figure was 5.79.
Still for that read-out and setting: to TAGGCTAGGTCATGGGCCAGTATACCACGCGAAC belongs 1.3; to CGTCCAAGGTCAGAGAGGTCAGGGAATGCCGAGT, 1.42.
On the same count and under the same terms, to AGAATGACGTTATTAAGATCAGGGAATTGCGGTC belongs -0.0762.
